Test results taken from PubChem BioAssay AID651871 (Sanford-Burnham Center for Chemical Genomics, 2012).
Several values for one entry are separate records, joined by “and”; a condition that tells them apart may be missing. Equal values may be shown once.

What follows are compounds tested on H9c2 (assay: cardiomyocyte survival under oxidative or metabolic stress – cell-based, panel, H9c2 and HL-1, ATP luminescence, set 2, SAR follow-up (AID 651871;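 note: cells exposed to stressor for 2 h before ATP readout; reference of the scale not given here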)). Conditions: H9c2/HL-1 cardiomyocytes, H2O2 oxidative stress; with H2O2, run 4, at 79 µM (top of the series).
For COc1cc(-c2cc(C(=O)Nc3cccc(C(=O)NCc4ccccc4)c3)c3ccccc3n2)cc(OC)c1OC, the activity (protection/inhibition) was 87.2%. With COc1ccc2c(c1OC)C(=O)N1c3ccccc3C(=O)N(Cc3cccc(Cl)c3Cl)C21 (centres undefined) the activity (protection/inhibition) was 52.4% and 40.9%. CCOC(=O)c1cccc(NC(=O)CNC(=O)c2cc(-c3cc(OC)c(OC)c(OC)c3)nc3ccccc23)c1 was tested, and the activity (protection/inhibition) was 115%. For COc1ccc2nc(-c3cc(OC)c(OC)c(OC)c3)cc(C(=O)NCC(=O)Nc3ccc(C(C)=O)cc3)c2c1, the activity (protection/inhibition) was 86.1% and 56.6%.
